KDM5B inhibitor = KDM5B demethylase inhibition. Potency, µM (doses to about 57.7 µM), actives largely listed as inhibitors. KDM5B demethylase, FDH-coupled NADH fluorescence (FDH is formaldehyde dehydrogenase). actives 2.6% (n = 220,000). Q9UGL1; active = well fitted inhibition curve with a large enough effect; note: nearly all actives have a fitted effect of over 70% in size
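KDM5BΔAP (200 nM final) in 50 mM HEPES pH 7.5, 0.01% Tween-20 was preincubated 10 min at RT with compound over a concentration range. Substrate mix (H3K4me3 12.5 µM, α-KG 25 µM, Fe²⁺, ascorbate, NAD⁺, FDH) was added, and NADH fluorescence change over 30 min gave dose-response curves.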
Each line names hits and unclear results; the compound was inactive in the other large screens; ! = repeats disagree. The full list was thinned out, with hits kept by preference.

O=C(NCC1CCOCC1)c1ccc(F)cc1	none
CN(C)Cc1cn2c(=O)n(C)cc(-c3cccc(OC(F)(F)F)c3)c2n1	none
Cc1ccc(C2(O)CCN(c3ncccc3C(F)(F)F)CC2)nc1	none
CONC(=O)Cc1csc(NC(=O)c2ccccc2)n1	none
CCCn1c(Cn2ccnc2C)nc2cc(NC(=O)c3ccccc3)ccc21	none
Cc1cc(C(=O)NCCC(C)C)c2ccccc2n1	none
O=C1CCN(S(=O)(=O)c2ccccc2)CCCN(Cc2cccc(F)c2)CCN1	none
COCc1nnc(NC(=O)C2CC(=O)N(c3ccc(F)cc3)C2)s1 (centres undefined)	none
COc1cccc(NC(=O)c2ccc3c(c2)NC(C)(COc2ccc4[nH]ccc4c2)CO3)c1 (centres undefined)	KDM5B inhibitor 32µM
COc1ccc(NC(=O)N2CCc3c(C(=O)NCCCN4CCCC4=O)cccc32)cc1	none
COc1ccc(C2Cn3nnc(-c4nc(-c5ccccc5C)no4)c3CO2)cc1 (centres undefined)	none
CCCNC(=O)N(C1CCOCC1)C1CCN(C(=O)Cc2ccccc2F)CC1	none
Cc1nn(C)cc1S(=O)(=O)Nc1ccn(Cc2c(F)cccc2Cl)n1	none
CCOC(=O)c1cnc2ccc(Cl)cc2c1Nc1ccccc1OCC	none
Cc1cc(C)n(-c2nc3ccccc3nc2N2CCN(S(=O)(=O)c3ccc(C)c(C)c3)CC2)n1	none
COc1cccc(-c2cc(CNC(=O)C3COc4c(cccc4OC)C3)no2)c1 (centres undefined)	none
COc1ccc(C(=O)/C=C/c2ccc(OCC#N)c(OC)c2)cc1OC	none
CCCC(=O)N(C)CCc1ccccc1	none
COCCN[C@@H]1C[C@@H]2c3[nH]c4ccccc4c3C[C@@H](C(=O)OC)N2[C@H](c2ccc(F)c(F)c2)C1	KDM5B inhibitor 13µM
CN(C)CC(=O)Nc1ccc(OC2CCN(C)CC2)nc1	none
CN(C)C[C@@H]1CN(Cc2ccccc2)C[C@H]1NS(=O)(=O)c1cccnc1	none
COc1cccc(NC(=O)O[C@@H]2CO[C@H]3[C@@H]2OC[C@@H]3Nc2nccc(-c3cccc(F)c3)n2)c1	none
Cc1cccc(C(C)C)c1NC(=O)COc1ccc(C(=O)Nn2c(C)ccc2C)cc1	none
CCCC(C)NC(=O)Nc1cc(C(=O)NC2CC2)ccc1C (centres undefined)	none
O=C(CSc1ncnc2ccccc12)Nc1cccc(F)c1	none
O=C(c1ccc(F)cc1)N1CCn2c(nnc2-c2ccccc2)C1	none
COCCNC(=O)N1CC=C(c2ccc(F)cc2)CC1	none
CC(C)COc1ccc(Br)cc1C(N)=O	none
COc1ccc(NC(=O)c2ccc3c(c2)NC(C)(CNc2ccccc2)CO3)cc1OC (centres undefined)	KDM5B inhibitor 35.5µM
CCCCCCCCOc1ccc(OC(=O)c2ccco2)cc1	none
O=C(Nc1cccc(-c2nnnn2C2CC2)c1)C1CC=CCC1 (centres undefined)	none
Cc1ccc(C)c(N2CCN(C(=O)c3cc4n(n3)CC(c3ccc(Cl)cc3)OC4)CC2)c1 (centres undefined)	none
Brc1ccc(CN2CCC(c3nc4ncccc4[nH]3)C2)cc1 (centres undefined)	KDM5B inhibitor 20µM!
CSc1ccc(C(C)NC(=O)C=C(C)C)cc1 (centres undefined)	none
COc1ccccc1-c1nc(C(=O)N2CCOCC2)n2ccccc12	KDM5B inhibitor 89µM
CC(C)c1nc2nccc(-c3ccsc3)n2n1	KDM5B inhibitor 25.1µM
CCOC(=O)c1ccc(NC(=O)N(C)Cc2nc(-c3ccccc3C)oc2C)cc1	none
C=CCNC(=O)c1ccc(N2CC3CC(C2)[C@H]2CCCC(=O)N2C3)nc1 (some centres undefined)	KDM5B inhibitor 25µM
O=C1NC2(CN(Cc3ccc(F)cc3)C2)Oc2ccccc21	none
Cc1ccc(-c2ncc(C(=O)NCCN3CCN(C)CC3)c(-c3ccncc3)n2)cc1	none
S=C(NC1CCCCC1)NC1CCSc2ccccc21 (centres undefined)	none
CC(C)(CC(=O)O)CC(=O)N1Cc2[nH]cnc2C[C@H]1C(=O)N1CCCC1	none
CN1CCN(Cc2cn3c(=O)n(C)cc(-c4ccccc4F)c3n2)CC1	none
Cc1cccc(C(=O)Nc2c(-c3ccccc3)nc3cc(C)ccn23)c1	none
CCc1ccccc1NC(=O)CN1CCN(C(=O)c2oc3ccccc3c2C)CC1	none
COc1ccc(-c2cc3c(=O)n(CCNC(=O)c4sccc4C)ccn3n2)cc1	KDM5B inhibitor 25µM
Cc1noc(C)c1Cc1ccc(C(=O)N2CCCCCCN(C)C(=O)[C@@H]3CCC[C@@H]32)o1	none
CC(CCc1ccccc1)NC(=O)CN1C(=O)NC(c2ccc(Cl)cc2)C2=C1COC2=O (centres undefined)	none
Cc1ccc(C(=O)/C=C/c2ccccc2C)o1	none
CCCC(=O)NCCc1noc(-c2ccccc2)n1	none
COC(=O)CNC(=O)c1nc(-c2ccc(Cl)nc2)c2cnccn12	KDM5B inhibitor 35µM
CCOc1ccc(-c2[nH]ncc2-c2ccc(Br)cc2)c(O)c1	none
CN(C)C[C@@H]1CN(S(C)(=O)=O)C[C@H]1NC(=O)c1ccc2nc[nH]c2c1	none
CC(=O)c1sc(=S)n(C)c1C	none
Cn1nc(-c2nncn2CC2CC2)c2c1CCN(C(=O)c1n[nH]c3ccccc13)C2	KDM5B inhibitor 20µM
Cc1ccc(Nc2nc(CSc3nnnn3C3CCCC3)cs2)cc1	none
COc1cccc(C(=O)NCc2cc(=O)n3nc(-c4cccc(C)c4)sc3n2)c1	none
CC1CCC(NC(=O)c2cc3ccccc3c(Cl)n2)CC1 (centres undefined)	none
CNc1c(NC(=O)Nc2ccccc2Cl)c(=O)oc2ccccc12	none
CCN(C(=O)CCc1ccccc1)C1CC(=O)NC1=O (centres undefined)	none
CSc1nc(C(C)C)nc(C)c1C(=O)Nc1cc(Cl)ccc1C	none
CC(=O)Nc1ccc(-c2nc(N3CCCC3)sc2C)cc1	none
Cc1ccc(S(=O)(=O)C/C=C/CS(=O)(=O)c2ccc(C)cc2)cc1	none
COc1ccc([C@H]2C[C@@H](O)[C@@H](O)[C@@H]2NC(=O)c2cccc(OC)c2)cc1	none
Cc1noc(-c2ccn3c(CNC(=O)c4ccco4)nnc3c2)n1	KDM5B inhibitor 28.2µM
CC(=O)N1CCCC2(C1)CN(C)c1ccc(C(=O)NCC3CC3)cc12 (centres undefined)	KDM5B inhibitor 28µM
COc1ncccc1-c1cc(C(=O)N2CCC(OC)CC2)c2c(c1)ncn2C	none
Cc1nn2c(c1-c1ccccc1C(N)=O)N(C(=O)Cc1cccc(F)c1)CCC2	none
Cc1ccc(C(=O)NCCCn2ccnc2)cc1C	none
O=C(CCc1ccccc1)N1CCCC2(C1)Nc1cccnc1NC2=NC1CCCC1 (centres undefined)	KDM5B inhibitor 25µM
Cc1ccc(-c2cn3c(n2)N(C(=O)c2cnn4cccnc24)CCC3)cc1	none
O=C(CCc1nc2ccccc2c(=O)[nH]1)N1CCCCC1	none
COc1ccc(NC2=N[C@H]3[C@@H](O)[C@H](O)C[C@H](C(=O)NCc4ccccc4OC)[C@H]3S2)cc1	none
N#Cc1cccc(NC(=O)NCc2ccncc2)c1	none
CCCCn1c(=O)n(CC(=O)NC(C)C(C)C)c(=O)c2c1ncn2Cc1ccco1 (centres undefined)	none
O=C(CCc1c[nH]c2ccccc12)Nc1ccccc1OCC(F)(F)F	none
Cc1ccccc1NC(=O)CC(C)(C(=O)O)c1ccccc1 (centres undefined)	none
O=C(OCc1ccccc1)N1CCC2(C1)C(=NC1CCCC1)NC(=O)N2c1cccnc1 (centres undefined)	none
C[C@]1(O)CCN(C(=O)Cc2ccc3c(c2)OCO3)C[C@@H]1O	none
Cc1c(NC(=O)COC(=O)C2(c3ccc(Cl)cc3)CCCC2)cccc1[N+](=O)[O-]	none
CCCC(=O)N1CCC(Oc2cnc3c(ccn3-c3cncnc3)c2)CC1	none
O=C(N1CCCCC1)N1CCN(C2CCNCC2)C(=O)C1	KDM5B inhibitor 89µM
CNc1cc(C)nc(N2C[C@H]3CN(C(=O)N(C)C)C[C@@]3(C(=O)O)C2)n1	KDM5B inhibitor 22µM
CN(C)C[C@@H]1CN(S(C)(=O)=O)C[C@H]1NC(=O)c1ccncc1	none
CN(Cc1ccc(F)cc1)C(=O)Cn1nc(C(N)=O)c2ccccc2c1=O	none
Fc1ccccc1CNC1C2CC3CC(C2)CC1C3 (centres undefined)	none

High-throughput results as filed in PubChem BioAssay.
